Experimental data taken from PubChem BioAssay (NCI).
About 79,000 compounds went through this panel and 15% of them were active in at least one assay; those are over-represented in the sample as a whole. A number with no mark means an inactive call. The source made the active and inactive calls. Rule as the data show it: active = growth inhibition above about 70%; inactive = the rest.

Assay: NCI Yeast Anticancer Drug Screen. Data for the rad50 strain (AID 155);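 also: 0% = growth of vehicle-only cultures of the same strain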
Settings: S. cerevisiae rad50 strain growth inhibition; at 50.0 µM; stronger effect = higher value
In short: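 Growth of the mutant yeast was measured after compound exposure and referenced to vehicle-treated cultures.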

Point of comparison: `Nc1ccc(N)c2cc(S(=O)(=O)O)ccc12`, growth inhibition 3.85%. Against it:
- c1ccc(-n2nnc3c2CCCC3)cc1 — lower, -3.2%
- CCCCCCC1OCCO1 — higher, 29.8%
- CCN(CC)C1=Nc2ccccc2N(c2ccccc2)C(SC)=C1 — lower, -1.4%
- Cc1nc2nn[nH]n2c(=O)c1CCO — higher, 13.2%
- COc1nc(Cl)nc(C(N)=O)c1N — higher, 7.95%

Assay: NCI Yeast Anticancer Drug Screen. Data for the mec2-1 strain (AID 157)
Settings: S. cerevisiae mec2-1 strain, at 50.0 µM, stronger effect = higher value
In short: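 Each compound was tested on mec2-1 yeast, a strain altered in DNA damage repair or cell cycle control. Growth inhibition is reported relative to vehicle.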

Point of comparison: `C=CCN(CC=C)C(=S)NC(=O)c1ccccc1`, growth inhibition 27.8%. Against it:
- CC=C(c1ccccc1)c1ccccc1 — lower, -25.2%
- CC(=O)c1ccc2c(c1)-c1ccc(C(C)=O)cc1-2 — lower, -0.7%
- N#Cc1n[nH]n(C2CCCCC2)c1=O — lower, -12.8%
- CCC(C1=CCCCC1)c1nc2c([nH]1)c(=O)n(C)c(=O)n2C (stereo unspecified) — lower, 8.5%
- CCCCNS(=O)(=O)c1ccccc1 — lower, -18.1%
- CSc1ccc(NC(=O)NNP(=S)(Oc2ccc(C(C)(C)C)cc2)Oc2ccc(C(C)(C)C)cc2)cc1 — lower, -18.1%
- CC(C(=O)O)C1(O)CCCCC1 (stereo unspecified) — lower, -13.9%
- CC(C)(N)COC(=O)c1ccc([N+](=O)[O-])cc1 — lower, -23.7%
- C=CCOC(=O)NC(Cc1ccc(O)cc1)C(=O)O (stereo unspecified) — lower, -4.85%
- C/C(CC(=O)Nc1ccc(C)c(C)c1)=N\NC(N)=O — lower, -28.6%
- O=C(c1ccccc1)C(O)(c1ccccc1)C(c1ccccc1)c1ccccc1 (stereo unspecified) — lower, 18.6%
- CC(=O)OC1COC(n2cnc3c(N)ncnc32)C(OC(C)=O)C1OC(C)=O (stereo unspecified) — lower, -5.15%
- O=C(Nc1cccc2ccccc12)c1ccc(Cl)c(Cl)c1 — higher, 53.4%
- [O-][n+]1c2ccccc2nn1-c1ccccc1 — lower, -4.25%
- COc1ccc(/C=C2/SC(=Nc3ccccc3)N(NC(=O)Cc3ccccc3)C2=O)c(OC)c1 — lower, -19.3%
- CCOc1c(Cc2ccccc2)c(=O)n2c3ccccc3n3c(=O)n(C)c(=O)c1c23 — lower, -22.4%
- CCCCc1noc(N)c1SCC — lower, 9.5%
- [Cl][Cu][Cl].c1ccc2c(c1)Sc1ccccc1[N+]2=c1ccc2nc3ccccc3sc-2c1 — higher, 45.8%
- CC1c2ccccc2-c2ccccc21 — lower, -4.9%
- Cc1nc2ccccc2c(=O)n1C — lower, -17.9%
- CC(=O)OCC(=O)C1(C)CCC2(C)CCC3(C)C(=CC(=O)C4C5(C)CCC(=O)C(C)(C)C5CCC43C)C2C1 (stereo unspecified) — lower, -30.8%
- COc1ccc2c(c1)s/c(=N/N)n2CCCS(=O)(=O)O — lower, -1.75%
- NC(Cc1ccc(O)cc1)C(=O)OCc1ccccc1 (stereo unspecified) — lower, 0.5%
- N#CSCC(=O)CCC(=O)O — lower, 0.7%
- CCN(CC)C(=O)c1cncc(C(N)=O)c1 — lower, -14.7%
- Cc1ccc(/C=C/c2cc(/C=C/c3ccc(C)cc3)c([N+](=O)[O-])cc2[N+](=O)[O-])cc1 — lower, -15.2%
- Oc1ccc(Cl)cc1/C=N\N=C\c1cc(Cl)ccc1O — lower, -1.1%
- Cc1nc(=S)c2cnn(-c3ccccc3)c2[nH]1 — lower, -21.2%
- O=CNC(Cc1cnc[nH]1)C(=O)O (stereo unspecified) — lower, -16.9%
- CC(=O)Oc1ccc2ccccc2c1CN(C(C)=O)c1ccc(C)cc1 — lower, -22.7%
- c1ccc(-n2nnc3c2CCCC3)cc1 — lower, -1.6%
- CCCCCCC1OCCO1 — lower, 2.8%
- CCN(CC)C1=Nc2ccccc2N(c2ccccc2)C(SC)=C1 — lower, -6.9%
- Nc1ccc(N)c2cc(S(=O)(=O)O)ccc12 — lower, -4.8%
- Cc1nc2nn[nH]n2c(=O)c1CCO — lower, 0.15%
- COc1nc(Cl)nc(C(N)=O)c1N — lower, 9.9%

With `CC(=O)OC(C)c1cc2c(s1)C(=O)c1sccc1C2=O` (stereo unspecified) the growth inhibition was 91% (active).
With `O=[N+]([O-])c1ccc2c(c1)nc(-c1ccccn1)n2CCc1ccncc1` the growth inhibition was 98.7% (active).
For `Brc1ccc(C2NC(c3ccccc3)c3c(ccc4ccccc34)O2)cc1` (stereo unspecified), the growth inhibition was 77.7% (active).
